Compound activity from PubChem.
In the library only some 7.4% were active in any assay of this set; here they are far more common.
SMN2 splice up – increases expression of the SMN2 splice variant; 210,000 compounds, 2.8% hits; HEK293 SMN2-luciferase splicing reporter, luminescence, 30-36 h; Potency, µM (top dose mostly 46.1 µM), inactives show at the top dose activity change, positive = activation, hits mostly activators; AID 1458; further: % of control where 0% means no effect; nearly all actives have a fitted effect of over 55% in size
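HEK293 cells carry an SMN2 […]–luciferase reporter in which exon 7 inclusion puts luciferase in frame. Cells were plated 10-12 h before compound addition, then incubated 30-36 h at 37C. ONE-Glo luminescence was read; sodium butyrate at 4.5 mM final served as control.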
ELG1 genotoxic – induces genotoxicity in HEK293T cells with luciferase-tagged ELG1; HEK293T ELG1-luciferase reporter, luminescence, 16 h; Potency, µM (doses to about 46 µM), for the others: at the top dose activity change, positive = activation, actives largely listed as activators; 330,000 compounds, 1.3% hits; further: % of control where 0% means no effect; nearly all actives have a fitted effect of over 60% in size
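HEK293T cells expressing luciferase-tagged ELG1 were treated with compound or DMSO for 16 hr at 37°C. Luciferase activity was then read after 30 min with ONE-Glo at room temperature; rising signal flags genetic stress.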
KinaseGlo FLuc – blocks Kinase-Glo luciferase, a counter-screen artifact; Q27757; Kinase-Glo luciferase, ATP luminescence, 8 min; Potency, µM (titrated, usually from 38.3 µM), without a hit: at the top dose activity change, negative = inhibition, usual class: inhibitors; 200,000 compounds, 0.28% hits; further: on the % scale 0 is the no-effect control and ±100 the full control effect; nearly all actives have a fitted effect of over 60% in size
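Compound is pinned into ATP-containing buffer (10 uM ATP, imidazole pH 7.2, 7 mM MgCl2). Kinase-Glo luciferase reagent is then added. Light output is recorded following an 8-min room-temperature incubation.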
FLuc modulator – inhibits or activates purified firefly luciferase, miR-21 counter-screen; AID 588342; P08659; purified FLuc, Km substrates, luminescence inhibition; Potency, µM (top dose mostly 57.5 µM), for inactives: at the highest dose activity change, negative = inhibition, actives largely listed as inhibitors; 360,000 compounds, 6.9% hits;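 further: plate controls were vehicle for no effect and reference inhibitor for full effect; nearly all actives have a fitted effect of over 55% in size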
Target sequence (P08659 whole entry, looked up): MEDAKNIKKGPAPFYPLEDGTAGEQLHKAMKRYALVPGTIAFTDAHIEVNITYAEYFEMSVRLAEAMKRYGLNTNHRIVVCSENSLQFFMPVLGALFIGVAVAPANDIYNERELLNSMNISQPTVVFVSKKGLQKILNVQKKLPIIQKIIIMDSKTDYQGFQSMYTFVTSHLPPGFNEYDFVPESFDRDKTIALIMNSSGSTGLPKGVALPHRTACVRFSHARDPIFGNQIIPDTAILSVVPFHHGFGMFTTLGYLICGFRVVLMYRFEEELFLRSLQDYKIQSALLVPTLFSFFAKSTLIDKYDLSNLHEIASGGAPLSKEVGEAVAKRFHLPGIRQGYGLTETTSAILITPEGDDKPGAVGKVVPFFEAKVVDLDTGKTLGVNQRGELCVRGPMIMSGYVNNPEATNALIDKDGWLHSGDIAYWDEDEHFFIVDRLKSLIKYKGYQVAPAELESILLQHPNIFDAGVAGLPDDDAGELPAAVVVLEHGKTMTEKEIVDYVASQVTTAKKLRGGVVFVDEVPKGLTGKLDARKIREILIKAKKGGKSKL
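Purified P. pyralis luciferase, 10 nM final, with Km-level 10 uM D-luciferin and 10 uM ATP in 50 mM Tris acetate pH 7.5, 10 mM Mg acetate, 0.01% Tween-20, 0.05% BSA; 6-point qHTS titration about 60 µM downward; luminescence read.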
NPC1 promoter act – activators of NPC1 promoter. 320,000 compounds, 2.4% hits. AID 485313. Huh7 NPC1 promoter luciferase reporter, 24 h. Potency, µM (top dose mostly 9.22 µM), without a hit: at the top dose activation, actives largely listed as activators; further: % of control where 0% means no effect; nearly all actives have a fitted effect of over 60% in size
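Compounds in DMSO were transferred onto Huh7 NPC1-luciferase reporter cells pre-incubated 2 h; after 24 h at 37 °C, Amplite reagent was dispensed and luminescence recorded 10 min later.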
Rab9 prom act – activators of Rab9 promoter. Huh7 Rab9 promoter-luciferase reporter, luminescence, 24 h. Potency, µM (doses to about 9.22 µM), for the others: top-dose activation, negative = inhibition, actives largely listed as activators. 320,000 compounds, 2.8% hits. AID 485297; further: % of control where 0% means no effect; nearly all actives have a fitted effect of over 60% in size
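Cells were plated at 1500 per well in reduced-serum medium with 10% FBS and left 2 h. Compound in DMSO was then added for 24 h at 37 °C. Reporter signal was read by luminescence after 10 min with luciferase detection reagent.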
An asterisk follows results filed as active; ? = inconclusive; / = no result given; [ ] = another dose, or the depositor's remark. The call rests on the fitted dose curve; in most records, active means well fitted curve in the direction sought with a large enough effect; inconclusive means small, poorly fitted or top-dose-only effect, or another doubt; inactive means no such curve, though single readings can be large; an effect the other way counts as inactive or inconclusive. Potency means the concentration at half of the fitted maximal effect.

SMILES | SMN2 splice up | ELG1 genotoxic | KinaseGlo FLuc | FLuc modulator | NPC1 promoter act | Rab9 prom act
COc1ccc2c(c1)c1c(c(=O)n(Cc3ccccc3)c(=O)n1CC(=O)Nc1cc(C)cc(C)c1)n2C | / | / | / | 1.0% | / | /
O=C(Cc1ccccc1)Nc1ccc(NC(=O)c2ccco2)nc1 | ? | ? | -8.2% | 16.9µM* | 2.24µM* | 2.51µM*
CCCn1nnnc1SCC(=O)N1CCCc2ccccc21 | -6.9% | 14.6µM* | 2.5% | ? | -5.0% | -2.4%
Cc1cccc(OCC(=O)Nc2nnc(S(=O)(=O)N3CCc4ccccc43)s2)c1 | / | / | / | 3.5% | / | /
Cc1cccc(C(=O)NCc2nnc3c4ccccc4c(-c4ccccc4)nn23)c1 | -27.6% | -4.2% | -1.8% | 1.7% | -0.6% | 0.7%
COc1cccc(/C=N/Nc2nn3cnnc3c3ccccc23)c1 | -3.9% | 8.2% | 3.55µM* | 10.7µM* | 25.1% | 15.9%
COc1ccc(OCC(=O)Nc2cc(NC(=O)COc3ccc(OC)cc3)cc(C(=O)O)c2)cc1 | / | 2.1% | / | ? | 3.8% | -0.2%
Brc1ccc(-c2ccc(/C=N/Nc3nc4ccccc4[nH]3)o2)cc1 | 7.94µM* | ? | ? | 0.849µM* | ? | ?
CCCOc1cccc(-c2cc(C(=O)NNC(=S)NCC)c3ccccc3n2)c1 | 21.4% | 27.0% | -6.2% | 0.757µM* | 21.0% | ?
CCCCN1C(=O)/C(=C2\SC(N3CCCCC3)=NC2=O)c2ccccc21 | ? | ? | -12.4% | 2.13µM* | 1.41µM* | 1.78µM*
CC(Sc1nnc(NCc2ccccc2)s1)C(=O)Nc1ccc2c(c1)C(=O)c1ccccc1C2=O (stereo not drawn) | 1.26µM* | 8.1% | -3.6% | ? | ? | ?
COC(=O)CNC(=O)CSc1ccccn1 | / | -0.4% | / | -3.6% | -0.1% | -5.7%
CC(=O)Nc1ccc2nc(-c3ccncc3)[nH]c2c1 | 8.0% | 13.3% | -1.2% | -19.2% | 4.4% | -0.3%
O=C(NCc1ccccc1Cl)c1cc2ccccc2o1 | 3.8% | / | / | ? | / | /
COc1ccc(NC(=O)c2cc(Br)ccc2Cl)c([N+](=O)[O-])c1 | -10.5% | 4.5% | 2.2% | 3.8% | -3.2% | -2.6%
COc1cc(C(=O)Nc2nc(-c3cccs3)cs2)cc(OC)c1OC | ? | -4.8% | 2.1% | -1.4% | -3.6% | -1.2%
CC(C)(C)C(=O)c1sc(Nc2ccccc2)nc1N | 11.2µM* | 1.3µM* | -0.2% | 5.36µM* | 2µM* | 2µM*
O=C(N/N=C/c1cccnc1)c1ccccc1Br | / | 1.9% | / | -10.4% | 3.3% | -1.8%
Cc1cc(C)cc(NC(=O)Nc2ccc3c(c2)N(C)C(=O)CS3)c1 | -11.1% | -15.6% | -1.9% | ? | -2.0% | -1.6%
CC(=O)Nc1ccc(NC(=O)COC(=O)C2CCCCC2)cc1 | / | 1.8% | / | / | / | /
Clc1ccc(-c2noc(/C=C/c3ccccc3)n2)cc1 | / | ? | / | ? | 27.0% | 24.0%
CCCCOc1ccc(CNC(=O)c2ccc(NC(=O)N3CCSc4ncccc43)cc2)cc1 | / | / | / | 1.8% | / | /
CC(C)C(C)(C#N)NC(=O)CSc1nnc(-c2ccccc2)o1 (stereo not drawn) | -1.8% | 0.7% | -8.0% | 1.0% | 0.5% | 4.3%
NC(=O)c1ccccc1OCc1nc2ccccc2s1 | / | ? | / | 3.01µM* | ? | ?
Cn1cccc1C(=O)N1CCC2(CCCN(c3ncccn3)C2)CC1 | -17.9% | / | -2.4% | / | / | /
SMILES | SMN2 splice up | ELG1 genotoxic | KinaseGlo FLuc | FLuc modulator | NPC1 promoter act | Rab9 prom act
COc1ccc(CNC(=O)COC(=O)[C@H](Cc2ccccc2)NC(=O)c2cccs2)cc1 | / | 1.0% | / | / | / | /
CCCCCCCc1c(O)nc(SCCN2CCOCC2)[nH]c1=O | / | -0.1% | -2.5% | -1.8% | -5.3% | 0.8%
Cc1cccc(NC(=O)C2C3C=CC(C4CC34)C2C(=O)O)c1 (stereo not drawn) | -29.2% | 6.5% | -2.4% | 16.9µM* | -1.2% | 0.1%
Nc1ncnc2c1ncn2Cc1ccccc1 | -5.2% | 8.3% | -0.5% | 3.7% | -1.7% | -1.7%
Nc1c(C(=O)N2CCOCC2)sc2nc3c(cc12)CCCC3 | / | 0.58µM* | / | 0.477µM* | 0.355µM* | 0.112µM*
COc1ccc(S(=O)(=O)Nc2nc3c(s2)CCCC3)cc1 | -37.7% | 0.3% | -1.2% | ? | -2.8% | 3.1%
CC(=O)c1ccc(C(=O)N2CCCC(CCC(=O)N(C)CCc3ccccn3)C2)s1 (stereo not drawn) | -14.0% | 0.1% | -1.6% | 6.2% | 0.5% | -0.5%
CCNC(=O)c1ccc(NS(=O)(=O)c2ccc3[nH]c(=O)[nH]c3c2)cc1 | / | 7.3µM* | / | 15.1µM* | 2.24µM* | 3.55µM*
CCOc1ccc(N2C(=O)CCC2=O)cc1 | 0.6% | 1.7% | 1.7% | 6.4% | -3.6% | -4.9%
CC(CNC(=O)C1CCN(S(=O)(=O)c2ccc3c(ccn3C)c2)CC1)c1ccccc1 (stereo not drawn) | / | / | / | -4.6% | / | /
CCC(C(=O)Nc1ccc(C(=O)OC)cc1)n1c(=O)c(-c2ccccc2NC(C)=O)nc2ccccc21 (stereo not drawn) | / | / | / | -12.9% | / | /
O=C(Nc1ccc(OC(F)(F)F)cc1)c1cnccn1 | / | ? | / | 12µM* | 1.78µM* | 2.82µM*
CCOC(=O)Cc1csc(NC(=O)c2ccc3ncsc3c2)n1 | / | 3.0% | / | 15.1µM* | -22.7% | 23.7%
CC1CCc2nc(NC(=O)Cc3cccs3)sc2C1 (stereo not drawn) | 14.1µM* | 9.2µM* | -0.2% | 9.53µM* | 3.16µM* | 2.24µM*
COc1ccc(-c2cc3ccc(OC(C)C(=O)O)cc3oc2=O)cc1 (stereo not drawn) | / | ? | / | 26.9µM* | 22.2% | 27.4%
C/C(=C\c1ccccc1)C(=O)Nc1nccs1 | 11.2µM* | ? | -2.7% | 9.53µM* | 2.51µM* | 3.55µM*
CC1SCC(=NOCc2ccccc2)CS1 (stereo not drawn) | / | ? | / | 19µM* | ? | ?
COc1cccc2cc(CC(=O)c3ccc(C)cc3C)c(=O)oc12 | / | 11.0% | / | 10.7µM* | ? | ?
CCCn1c(C)cc(C(=O)COC(=O)c2ccc(Cl)c(S(=O)(=O)N3CCCC3)c2)c1C | -19.9% | 0.7% | -1.7% | 2.39µM* | -1.6% | -2.3%
Nc1nc(SCC(=O)NCCO)nc2sc3c(c12)CCCC3 | 10.5% | 11.3% | -0.9% | 16.9µM* | 6.1% | -2.1%
Cc1ccnc(NS(=O)(=O)c2ccc(NC(=O)c3cc(-c4ccc(Br)cc4)nc4ccccc34)cc2)n1 | 20.6% | -1.2% | -1.5% | -22.0% | -0.6% | 0.4%
O=C(Nc1cccc(S(=O)(=O)N2CCOCC2)c1)c1cc2ccccc2o1 | / | -8.2% | / | 16.9µM* | 0.7% | 1.1%
COc1ccc(C(=O)NC(=O)Nc2ncccc2C)cc1 | ? | ? | -20.9% | 16.9µM* | ? | 3.55µM*
